Only some compounds are listed: those with a hit (about 21% of all), similar ones and a draw of the others.
HCV inhibitor – blocks hepatitis C virus. Huh7.5.1 HCVcc-Cre infection, luciferase reporter, 44 h. Potency, µM (highest dose often 41.8 µM), most hits filed as inhibitors. 3.4% of 340,000 active
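Cells seeded at 1,000/well and cultured 4 h, then compounds added followed by HCVcc-Cre virus (~0.5 moi). After 44 h further culture, luciferase substrate was added, plates held 15 min at room temperature, and luminescence read for 15 sec.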
Shiga toxin inh – Shiga toxin inhibition; Vero cells, Shiga toxin protein synthesis inhibition reporter; inhibition, % at 38.7 µM; 9.2% of 290,000 active; AID 2315; in the data active means inhibition mostly above about 28%, no sharp cut-off; inactive means mostly below about 43%
Pf growth 48h – inhibits P. falciparum growth in the first generation, 48 h; 5.9% of 310,000 active; P. falciparum luciferase growth in erythrocytes, 48 h; Potency, µM (titrated, usually from 28.7 µM), usual class: inhibitors
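Erythrocytes infected with P. falciparum carrying an integrated firefly luciferase reporter (2% hematocrit, 0.1% parasitemia final) were exposed to compounds in RPMI 1640 with 0.5% Albumax at 37 C, 5% CO2. Growth inhibition was scored as reduced luminescence.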
Pf growth 96h – inhibits malaria parasite growth, 96 h. P. falciparum luciferase reporter growth, 96 h. Potency, µM (doses to about 28.7 µM), hits mostly inhibitors. 6.9% of 320,000 active. AID 504834
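P. falciparum expressing integrated firefly luciferase, in erythrocytes at 2% hematocrit, 0.05% parasitemia, incubated with compounds 96 h at 37 C, 5% CO2. Growth inhibition read as loss of luminescence; two-generation exposure targets delayed-death apicoplast inhibitors.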
Cycloheximide cs – counter-screen hit for Shiga toxin inhibitors, cycloheximide. AID 2314. 12% of 300,000 active. max response, %. cell reporter, cycloheximide protein synthesis inhibition counterscreen; in the data active means max response mostly above about 13%, no sharp cut-off; inactive means mostly below about 14%; further: read at 38.3 µM for the half of the compounds with a filed dose
AMA1 RON2 block – AMA1-RON2 (P. falciparum) interaction inhibition | Potency, µM (top dose mostly 58.2 µM), actives largely listed as inhibitors | AID 720542 | 0.2% of 360,000 active | AlphaScreen AMA1-biotinylated RON2 peptide binding; further: nearly all actives have a fitted effect of over 45% in size
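AMA1 (3D7) with his tag at 25 nM final met compounds first, then biotinylated RON2 peptide at 25 nM; detection used donor plus acceptor beads, 10 µg/mL apiece, read by AlphaScreen after 30 min at room temperature.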
Hits are given with their value; - = inactive; ? = inconclusive; . = not tested or not shown; + = active, no number; [ ] = another dose, or the depositor's remark. Unless noted, the call rests on the fitted dose curve; in most records, active means well fitted curve in the direction sought with a large enough effect; inconclusive means small, poorly fitted or top-dose-only effect, or another doubt; inactive means no such curve, though single readings can be large; an effect the other way counts as inactive or inconclusive.

SMILES | HCV inhibitor | Shiga toxin inh | Pf growth 48h | Pf growth 96h | Cycloheximide cs | AMA1 RON2 block
COc1cccc(CN2CCN(C(=O)c3ccc(-c4ccccc4)cc3)CC2)c1 | ? | - | - | - | - | ?
O=C(OCC#CCSc1nc2ccccc2o1)c1cc2ccccc2o1 | - | - | - | - | 15.2 | -
COc1ccc2nc(NC(=O)CN(c3ccc(C)cc3)S(=O)(=O)c3c(C)nn(C)c3C)sc2c1 | ? | - | 12µM | 2.6µM | - | -
OCC1(CO)COC(C(Cl)(Cl)Cl)OC1 | . | . | - | - | . | .
COc1nc(Nc2ccccc2)nc(OC)n1 | - | . | . | . | . | -
COc1ccc(-c2cc(C3C4C=CCCC4(C)C(=O)N3Cc3ccccc3)ccc2F)cc1OC (configuration not stated) | . | - | . | . | - | .
Cc1cc(C)c(C(=O)CSc2nnc(C)s2)c(C)c1 | - | - | - | - | - | -
CCc1ccc(-c2cc(C(F)(F)F)n3nc(C(=O)Nc4c(C)nn(Cc5ccc(F)cc5)c4C)cc3n2)s1 | 1.58µM | - | ? | -[5.75 µM] | - | -
COCCNC(=O)c1cc(-c2ccccc2C)n(CC2CC(c3cccc([N+](=O)[O-])c3)=NO2)n1 (configuration not stated) | ? | . | . | . | . | -
CC1(C)N([O-])C(c2ccccc2)=C[N+](=O)C1(C)C | - | - | - | - | - | -
C[C@H](CO)N1C[C@H](C)[C@@H](CN(C)Cc2ccc(C(=O)O)cc2)OCc2cnnn2CCCC1=O | . | . | . | . | . | -
NC(=O)Cc1ccc(C(=O)c2ccc(F)cc2)s1 | - | - | - | - | 25.4 | -
CCOC(=O)N1CCN(C(=O)c2cc(COc3cccc(C(F)(F)F)c3)on2)CC1 | - | 60 | ? | - | 46 | -
O=C(Nc1sc2c(c1C(=O)O)CCCC2)c1cccs1 | ? | 127.4 | - | - | 27.2 | -
COc1ccc(/C=C2\SC(N3CCc4ccccc4C3)=NC2=O)cc1OC | - | - | - | - | - | -
N#C/C(C(=O)c1ccccc1)=C1/CCCCCN1 | - | 94 | - | - | 44 | -
OCCCC1CCCN(Cc2cn[nH]c2-c2ccc(F)cc2F)C1 (configuration not stated) | - | - | - | 7.4µM | - | -
O=C(NC(=S)NNC(=O)c1ccccc1O)c1cccnc1 | - | 51 | - | - | - | ?
Cc1ccc(NCc2ccccc2O)cc1C | - | 102 | - | - | 33 | -
CC(C)(C)OC(=O)COc1ccc(/C=N/NC(=O)CN2CCCCC2)cc1 | - | 88 | - | - | 45 | -
CN(Cc1nccn1C)C(=O)c1cc(COc2cccc(C(F)(F)F)c2)on1 | ? | 42 | - | 9.3µM | 37 | -
Cc1cc2cc(C(c3nnnn3C3CCCC3)N(Cc3cccnc3)Cc3ccco3)c(=O)[nH]c2cc1C (configuration not stated) | - | - | . | 2.3µM | - | -
O=C(/C=C/c1ccccc1Cl)N1CCCN(C(=O)/C=C/c2ccccc2Cl)CC1 | - | - | - | - | - | -
CCn1cc([N+](=O)[O-])c(C(=O)N2N=C(c3ccccc3)CC2c2ccc([N+](=O)[O-])cc2)n1 (configuration not stated) | - | - | 13µM | ? | - | -
COCCNC(=O)C1(C)CCCN(Cc2ccc(-n3ccnc3)cc2)C1 (configuration not stated) | . | . | . | . | . | -
SMILES | HCV inhibitor | Shiga toxin inh | Pf growth 48h | Pf growth 96h | Cycloheximide cs | AMA1 RON2 block
C[C@H]1CN([C@@H](C)CO)C(=O)c2cc(Br)cnc2O[C@@H]1CN(C)S(C)(=O)=O | . | . | . | . | . | -
O=C(CN1CCN(c2ccccn2)CC1)N1CC(O)CO1 (configuration not stated) | - | - | - | - | - | -
CCCCNC(=O)CS(=O)Cc1nc(-c2cccc(C)c2)oc1C (configuration not stated) | - | - | . | 0.1µM | - | -
CCc1ccc2c(c1)NC(=O)C2(C)Cc1ccc(C(F)(F)F)nc1 (configuration not stated) | . | . | . | . | . | -
CC(C)c1ccc(/C=C/C(=O)NC2CCCCC2)cc1 | - | - | ? | ? | - | -
Cc1sc(NC(=O)c2ccco2)c(CN2CCCCC2)c1C | - | - | ? | ? | - | -
CC(C)(C)C(=O)NC(=S)NCc1ccccc1 | - | - | - | 9.3µM | - | -
CCOC(=O)c1ccc2c(c1)nc(COc1ccc(OC)cc1)n2CC | ? | - | . | 9.28µM | - | -
CN(C)CCCNc1oc(/C=C/c2ccccc2)nc1C#N | - | 65.2 | - | - | 42.0 | -
O=C(c1ccc2c3n(nc2c1)-c1ccc(Cl)cc1CO3)N1CCOCC1 | - | 56 | - | - | 21 | -
COc1ccc(S(=O)(=O)N2CCCCC2)cc1NC(=O)Cc1ccsc1 | - | . | ? | 13.1µM | . | -
CCc1nc2ccc(C(=O)Nc3cccc(OCC(=O)N(C)C)c3)cn2c1N(CCC(C)C)CCN(C)C | . | . | . | . | . | -

Source: PubChem BioAssay
